# Reference: PubChem BioAssay (Tox21)
# Several values for one entry are separate records, joined by “and”; a condition that tells them apart may be missing. Equal values may be shown once. Records with an inconclusive call do not appear. Entries that show only a call come without a potency. Activity calls are given as the source filed them. Unless noted, calls follow the shape of the dose curve; as a rule, active = well fitted cell-killing curve with a large enough effect in the repeat runs; inconclusive = weak or mixed curves, or effect the other way; inactive = flat fitted curve, though single readings scatter.
# Assay: qHTS assay to identify small molecule antagonists of the estrogen receptor alpha (ER-alpha) signaling pathway using the BG1 cell line (AID 743080; calls by dose curve;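 also: BG1 cells stimulated with 17beta-estradiol alongside compound; nearly all actives have a fitted effect of over 25% in size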)
# Settings: BG1Luc4E2 ERE-luciferase antagonist mode, luminescence; series mostly up to 70.3 µM
# Summary of the method: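 Seeding, 24 h rest, compound transfer from DMSO, 17beta-estradiol addition, 21.5 h incubation, CellTiter-Fluor (30 min, 37 C), then ONE-Glo (30 min, room temperature): this sequence was run on BG1-Luc-4E2 reporter cells.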
row,Structure (SMILES),Potency
1,CSc1nc(NC(C)C)nc(NC(C)C)n1,inactive
2,CNC(=O)CSP(=S)(OC)OC,inactive
3,OC(c1ccc(Cl)cc1)(c1cncnc1)c1ccccc1Cl (configuration not stated),inactive
4,CCC/C=N/O,inactive
5,C[C@]12CCC(=O)C=C1CC[C@@H]1[C@@H]2CC[C@@]2(C)[C@H]1CC[C@]2(C)O,inactive

# Assay: qHTS assay to identify small molecule antagonists of the estrogen receptor alpha (ER-alpha) signaling pathway using the BG1 cell line - cell viability counter screen (AID 743081);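 also: compound given together with 17beta-estradiol as the ER stimulus; nearly all actives have a fitted effect of over 45% in size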; also: potency is read from the fitted curve at half-maximal effect
# Settings: BG1Luc4E2 viability, CellTiter-Fluor, 22 h; series mostly up to 70.3 µM
row,Structure (SMILES),Potency
1,CN(C)c1nc(=O)n(C2CCCCC2)c(=O)n1C,inactive
2,Clc1ccc(C(Cl)(Cl)Cl)cc1,inactive
3,CCOP(=S)(OCC)SCn1c(=O)oc2cc(Cl)ccc21,inactive
4,COc1ccc(O)c(C(C)(C)C)c1,inactive
5,CC1=C(C(=O)Nc2ccccc2)SCCO1,inactive
6,CCCCOCCOC(C)=O,inactive
7,CNC(=O)Oc1cccc2c1OC(C)(C)C2,inactive
8,O=NN(c1ccccc1)c1ccccc1,inactive
9,O=C(O)CF,inactive
10,CCOP(=S)(OCC)SCSC(C)(C)C,inactive
11,CCOS(=O)(=O)OCC,inactive
12,ClC(Cl)=C(Cl)C(Cl)=C(Cl)Cl,inactive
13,CC1(C)Cc2cccc(O)c2O1,inactive
14,CC(C)COC(=O)c1ccccc1C(=O)OCC(C)C,inactive
15,N#Cc1cccnc1,inactive
16,ClC(Cl)(Cl)c1ccccc1,inactive
17,CCCCOCC1CO1 (configuration not stated),inactive
18,CCCCCCCCCCCCCl,inactive
19,CCC1(c2ccc(N)cc2)CCC(=O)NC1=O (configuration not stated),inactive

row,Structure (SMILES),Potency
1,C=C(C)C#N,inactive
2,Cc1cccc(N=Nc2ccc(N(C)C)cc2)c1,31.2 µM (active) and 27.3 µM (active)
3,O=NN1CCOCC1,inactive
4,c1ccc2c(c1)Nc1ccccc1S2,inactive
5,CC[n+]1c(-c2ccccc2)c2cc(N)ccc2c2ccc(N)cc21,54.2 µM (active)
6,COc1ccc(C=O)cc1OC,inactive
7,CC(C)Nc1nc(Cl)nc(NC(C)C)n1,inactive
8,O=[N+]([O-])/N=C1\NCCN1Cc1ccc(Cl)nc1,inactive
9,CCOC(=O)c1ccccc1N,inactive
10,CN(C)P(=O)(N(C)C)N(C)C,inactive
11,CCCCOC(=O)COC(=O)c1ccccc1C(=O)OCCCC,inactive
12,CC(C)=CC1C(C(=O)OCc2cccc(Oc3ccccc3)c2)C1(C)C (configuration not stated),inactive
13,Clc1cccc(C(Cl)(Cl)Cl)n1,inactive
14,CSc1nc(NC(C)C)nc(NC(C)C)n1,inactive
15,CNC(=O)CSP(=S)(OC)OC,inactive
16,OC(c1ccc(Cl)cc1)(c1cncnc1)c1ccccc1Cl (configuration not stated),inactive
17,CCC/C=N/O,inactive
18,C[C@]12CCC(=O)C=C1CC[C@@H]1[C@@H]2CC[C@@]2(C)[C@H]1CC[C@]2(C)O,inactive
